Screening results (PubChem BioAssay)
Vif inh: inhibitors of HIV Vif; inhibition, % at 7.49 µM; HEK293T cells, Vif self-association by quenched fluorescence, imaging, 24 h; AID 602346; 0.35% of 340,000 active; in the data active = inhibition above about 50%, passing the limit was not always enough; inconclusive = no clear call, values can overlap the other calls; inactive = below about 31%
SKN-1 block: inhibitors of C. elegans SKN-1; AID 624304; C. elegans VP596 Pgst-4::GFP/RFP ratio, acrylamide-induced, 24 h; inhibition, % at 21.8 µM; 0.49% of 360,000 active;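 active = interference check ratio from 0.5 to 1.5 plus GFP to RFP signal ratio inhibition reaching or exceeding a fixed threshold, cut at about 30% in these data, passing the limit was not always enough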
esBAF inh: SWI/SNF esBAF complex inhibition; 2% of 350,000 active; reporter increase, % at 12.5 µM; mouse ES cells, Bmi1-luciferase knock-in reporter, 24 h; 100% = twice the neutral-well signal; AID 602393; in the data active = activation above about 40%; inconclusive = no clear call, values can overlap the other calls;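 also: 0% = median of the plate's neutral control wells and 100% = double that signal; a rise in the Bmi1 reporter signal indicates esBAF inhibition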
GRIN3A LBD mod: modulators (binders) of human NR3A ligand-binding domain | AID 1259313 | 2.5% of 340,000 active | NR3A LBD differential scanning fluorimetry, Tm shift; 0% = protein alone, 100% = glycine-bound protein | Tm shift relative to glycine control, % at 25 µM;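 active = melting temperature shift of at least 10% of the positive control shift, at one fixed dose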
NadD inh: inhibitors of Staphylococcus aureus NadD; purified NadD enzyme, colorimetric absorbance read-out; inhibition, % at 20 µM; 0.78% of 360,000 active; in the data active = inhibition above about 26%
SMARCA2 activ: activators of SMARCA2 function; MG213 cells, MMTV-luciferase reporter, dexamethasone, overnight; activation, % at 9.1 µM; 1% of 370,000 active; in the data active = activation above about 7.8%;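 also: 0% = vehicle wells and 100% = reference activator wells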
Starred values were filed as active, the others as inactive; i = inactive; u = inconclusive; x = no result given. A selection: hits, their analogues and other compounds. The true share with any hit is near 5.2%.

SMILES | Vif inh | SKN-1 block | esBAF inh | GRIN3A LBD mod | NadD inh | SMARCA2 activ
Cc1ccc(NC(=O)CCc2c(C)nn(-c3ccc(N4CCCCC4)nn3)c2C)cc1F | 6 | 8 | 69* | -15 | 5 | 2
O=C1NC(=Nc2cccc(O)c2)S/C1=C\c1cccc([N+](=O)[O-])c1 | 11 | -5 | x | 13* | 8 | 1
CCc1cc(=O)n2c([nH]c3ccccc32)c1C#N | -4 | 31 | 17 | -2 | 3 | 1
CCOC(=O)c1cc2c(nc1N)CCCC2 | 13 | 6 | x | 0 | 0 | -2
CCC(C)C(NC(=O)OC(C)(C)C)C(=O)NC(C(=O)NC(C)C(N)=O)C(C)C (stereo not given) | 3 | 12 | x | -2 | 3 | 2
Cc1cc(Cl)ccc1OC(C)C(=O)Nc1ccc(C(=O)Nc2ccccc2C(=O)O)cc1 (stereo not given) | 0 | 4 | -6 | 15* | 2 | -1
CCNC(=O)/C(C#N)=C/c1c(N2CCCCCC2)nc2c(C)cccn2c1=O | x | -4 | 1 | -2 | 4 | -2
O=C(Nc1cccnc1)c1cn(-c2ccccc2)nc1-c1cccs1 | -3 | 12 | 58* | 2 | 8 | -1
CC(C)CC#Cc1ccc2c(c1)O[C@H](CN(C)C(=O)CN(C)C)[C@@H](C)CN([C@@H](C)CO)S2(=O)=O | x | x | -1 | x | x | x
Cc1cc(SCC(=O)c2ccc(O)c(O)c2)n2nc(C)c(-c3ccccc3)c2n1 | 5 | 14 | -21 | 23* | 25 | -2
Cc1onc(-c2ccccc2)c1-c1nnc(COC(=O)c2ccc(O)cc2)o1 | -12 | 0 | x | 10* | -4 | 0
CN1C(=O)c2cc(NC(=O)Nc3ccc(F)cc3)ccc2OC[C@H]2O[C@@H](CC(=O)NC3CCC3)CC[C@@H]21 | x | x | 1 | x | x | x
CC(C)c1cc(C(=O)Nc2cc(Br)ccc2O)no1 | -1 | 6 | 78* | -2 | -1 | -1
COc1ccc(OCc2cc(C(=O)N(C)Cc3nnc(C)o3)no2)c(Cl)c1 | 5 | -3 | u | 2 | 0 | 0
O=C(CCCOc1ccccc1)Nc1ccc(Br)cc1 | x | 4 | 12 | -8 | -1 | 1
O=C(CNC(=O)c1ccccc1)c1ccccc1 | -11 | 0 | -24 | -1 | 0 | 7
N#CC(C(=O)Nc1cccc(Cl)c1)=C1Nc2ccccc2N1 | -19 | -12 | 8 | 10* | 1 | 0
Cc1snc(SCC(=O)c2ccc(Cl)cc2)c1C#N | 4 | -4 | 30 | -1 | -4 | 0
COc1ccccc1CNC(=O)C[C@H]1C=C[C@@H](NC(=O)CN(C)C)[C@H](CO)O1 | x | x | -3 | x | x | x
CCOCCCn1c(=N)c(C(N)=S)cc2c(=O)n3cccc(C)c3nc21 | 18 | -20 | -8 | -4 | 29 | 0
Cn1c(NC(=O)c2ccco2)c(-c2ccccc2)c(=O)c2ccccc21 | 4 | 1 | -4 | 0 | -2 | -2
CCC(=O)Nc1cccc(-c2ccc(N3CCN(C)CC3)nn2)c1 | 0 | 29 | 41* | 1 | 6 | x
Cc1noc(C)c1S(=O)(=O)Nc1ccc2c(c1)C(=O)N([C@@H](C)CO)C[C@H](C)[C@@H](CN(C)Cc1ccc(C(F)(F)F)cc1)OCCCC[C@@H](C)O2 | x | x | 11 | x | x | x
O=C(Nc1ccc(Br)cc1)C1Cc2ccccc2O/C1=N\O (stereo not given) | -7 | 12 | 55* | 3 | -7 | 3
Oc1ccccc1Nc1nc(NCc2ccco2)c2ccccc2n1 | -20 | 12 | x | 24* | 2 | -2
SMILES | Vif inh | SKN-1 block | esBAF inh | GRIN3A LBD mod | NadD inh | SMARCA2 activ
Cc1cccc(C(=O)OCC(=O)N2CCCCCC2)c1C | 0 | 7 | 64* | 0 | -4 | 7
CN(C)C(=O)c1ccc(-c2cc3onc(-c4ccccc4)c3c(=O)n2C)cc1 | -4 | 19 | 55* | 1 | 3 | 2
C(=C\c1nnc(-c2cccs2)o1)/c1ccccc1 | 0 | 77* | 7 | 1 | -10 | 7
CCOC(=O)c1ccc(CC(=O)c2ccc(O)cc2O)o1 | -3 | 15 | 49* | 2 | 1 | -4
O=C(NCC1CCCO1)C(c1cccnc1)N(C(=O)Cc1cccs1)c1ccccc1 (stereo not given) | -2 | 3 | 69* | 1 | -5 | 4
Cc1ccc(OCCCC(=O)N2CCOCC2)cc1 | 21 | -2 | 19 | 3 | -4 | 0
O=C(OCC(=O)N1CCCCC1)c1ccccc1SCC(=O)N1CCCCC1 | 11 | -6 | 7 | -2 | -4 | 1
Cc1nc(C)c(-c2ccc(SCc3ccccc3F)nn2)s1 | -4 | 0 | 69* | 1 | -5 | 2
CC1CCCN(C(=O)c2cc3c(=O)n4ccccc4nc3s2)C1 (stereo not given) | 13 | 6 | 62* | 1 | -2 | 3
O=C(CSc1nc2c(c(=O)n1-c1ccc(Cl)cc1)SCC2)Nc1nccs1 | -24 | -35 | 3 | 15* | 7 | -2
C[C@@H]1CCCCO[C@@H](CN(C)S(C)(=O)=O)[C@@H](C)CN([C@H](C)CO)C(=O)c2cc(NS(=O)(=O)c3ccc(F)cc3)ccc2O1 | x | x | 2 | x | x | x
Cc1nc(C(=O)Nc2ccccc2)sc1C(=O)Nc1ccccc1 | 5 | 9 | 54* | 6 | -2 | 2
COc1ccc(S(=O)(=O)Nc2cccc3c2O[C@@H](CN(C)Cc2ccc(Cl)c(Cl)c2)[C@H](C)CN([C@@H](C)CO)C3=O)cc1 | x | x | -2 | x | x | x
COc1ccccc1C(=O)Nc1ccc(N2CCN(S(C)(=O)=O)CC2)cc1 | -1 | 3 | 44* | 2 | 1 | -1
Cc1cccc(-n2c(O)c(C=Nc3ccccc3-c3n[nH]c(=S)[nH]c3=O)c3ccccc3c2=O)n1 | 1 | 5 | 7 | -2 | 26 | 4
CO[C@H]1CN(C)C(=O)c2cc(NC(=O)c3ccc4c(c3)OCO4)ccc2OC[C@@H](C)NC[C@@H]1C | x | x | -1 | x | x | x
CC(NC(=O)c1ccc(N(C)C)cc1)C(c1cccs1)N1CCN(C)CC1 (stereo not given) | 11 | 15 | 43* | -1 | -3 | 4
O=c1c2ccccc2nc2n1-c1ccccc1CCC2 | 6 | -7 | 0 | 0 | -3 | -3
O=C(N/N=C/c1ccccc1)c1ccc(CN2C(=O)c3cccc4cccc2c34)cc1 | -3 | 9 | x | 0 | 15 | -5
Cc1nnc(SCC(=O)N/N=C/c2cn(-c3ccccc3)nc2-c2ccccc2)n1-c1ccccc1 | -16 | 25 | 63* | -4 | 10 | 0
O=C1CC(NS(=O)(=O)c2cccs2)CN1c1ccc(F)cc1 (stereo not given) | -10 | 6 | 47* | 0 | -2 | 0
Cc1ccc(-c2cnn(-c3cccc(C(F)(F)F)c3)c2N)cc1 | -7 | -8 | 87* | -15 | -1 | 2
Cc1cc(NC(=O)CSc2sc3c(O)cc(=O)[nH]c3c2C#N)ccc1Br | 7 | -4 | -4 | 2 | 23 | -2
CC(=O)Nc1ccc(CN2C(=O)C(CCc3ccccc3)ON=C2c2cnccn2)cc1 (stereo not given) | -5 | 6 | 47* | x | 0 | 0
CC(C)C(=O)Nc1ccc2c(c1)C(=O)N(C)[C@@H]1CC[C@@H](CC(=O)NCc3ccc(F)cc3)O[C@@H]1CO2 | x | x | -2 | x | x | x
COc1ccc(Cc2c(-c3ccc(F)cc3)nc3ccc(Br)cn23)c(C)c1 | x | 25 | 57* | x | 8 | 2
